# PubChem BioAssay AID376 (PDSP, 2006)
# Among all 2,000 compounds or so, about 250 (12%) were called active. What follows is part of a selection rich in actives, with near analogues and random picks from the rest. Unmarked numbers belong to inactive results. No stated cut-off is given here; in the data, active means hERG blockade below about -20% or above about 20%; inactive means in between.
# Target: Voltage-gated inwardly rectifying potassium channel KCNH2 (Homo sapiens) (UniProt Q12809)
# Test: modulators of KCNH2 ion channel function, cellular (AID 376);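 further: 0% = buffer alone and 100% = reference blocker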
# Conditions: hERG-expressing cells, channel activity single-concentration screen; concentration not given here
# Voltage-gated inwardly rectifying potassium channel KCNH2 (Homo sapiens), sequence (Q12809 whole entry, looked up): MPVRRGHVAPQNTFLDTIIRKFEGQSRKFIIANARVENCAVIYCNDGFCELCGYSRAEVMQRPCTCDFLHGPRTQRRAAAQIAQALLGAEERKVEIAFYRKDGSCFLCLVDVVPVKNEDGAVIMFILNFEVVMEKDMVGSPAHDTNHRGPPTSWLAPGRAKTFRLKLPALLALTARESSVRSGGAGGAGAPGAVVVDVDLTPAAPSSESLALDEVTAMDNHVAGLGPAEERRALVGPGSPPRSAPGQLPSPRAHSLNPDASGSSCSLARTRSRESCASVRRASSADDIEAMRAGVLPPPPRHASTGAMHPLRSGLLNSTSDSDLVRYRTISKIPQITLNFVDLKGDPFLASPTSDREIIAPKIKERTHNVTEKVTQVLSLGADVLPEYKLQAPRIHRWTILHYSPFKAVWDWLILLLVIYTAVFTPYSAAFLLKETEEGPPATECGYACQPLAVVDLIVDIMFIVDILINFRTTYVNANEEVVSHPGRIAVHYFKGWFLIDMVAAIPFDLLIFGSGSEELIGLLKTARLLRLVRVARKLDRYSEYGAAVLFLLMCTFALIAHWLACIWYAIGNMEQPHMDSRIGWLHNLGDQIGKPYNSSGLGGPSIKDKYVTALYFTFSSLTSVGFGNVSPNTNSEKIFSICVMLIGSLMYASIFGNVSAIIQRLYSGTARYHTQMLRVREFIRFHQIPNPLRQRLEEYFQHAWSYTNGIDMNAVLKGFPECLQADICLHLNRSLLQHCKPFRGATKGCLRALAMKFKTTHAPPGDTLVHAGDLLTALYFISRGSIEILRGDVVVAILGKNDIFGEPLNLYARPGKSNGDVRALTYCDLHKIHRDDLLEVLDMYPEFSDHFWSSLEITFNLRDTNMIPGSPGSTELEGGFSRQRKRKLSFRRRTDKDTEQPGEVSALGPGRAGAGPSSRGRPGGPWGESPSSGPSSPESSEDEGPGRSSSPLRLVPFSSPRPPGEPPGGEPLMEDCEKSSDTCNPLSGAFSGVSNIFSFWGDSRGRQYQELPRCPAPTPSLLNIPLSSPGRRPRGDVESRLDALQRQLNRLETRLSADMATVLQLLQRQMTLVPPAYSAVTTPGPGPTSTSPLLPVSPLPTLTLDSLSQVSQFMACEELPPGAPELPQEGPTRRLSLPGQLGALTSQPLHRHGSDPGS
row,SMILES,hERG blockade
1,O=[N+]([O-])c1ccc2c(c1)c(S(=O)(=O)O)cc1nonc12,-6.88%
2,O=C(O)C(Cc1ccnc2ccccc12)=NO,-22.9% (active)
3,FC(F)(F)c1nc2nc(Cl)c(Cl)nc2n1CCCN1CCOCC1,-9.32%
4,Nc1nc(N)c(-c2cccc(C(F)(F)F)c2)c(Cc2cccc(C(F)(F)F)c2)n1,11%
5,CC(C)C(=O)C(C)(C)CCc1ccccn1,1.93%
6,NS(=O)(=O)c1ccc(NC(=O)Nc2cccc3ccccc23)cc1,0.23%
7,O=C(O)CC12CC3CC(CC(O)(C3)C1)C2,-8.63%
8,CC1NCCC(CC(=O)O)C1CC(=O)O (centres undefined),-10.6%
9,Oc1ccccc1C(Sc1nc2ccccc2s1)Sc1nc2ccccc2s1,-6.16%
10,CC(C)Oc1cc(O)c2c(c1)OCC=C2CCC(=O)O,16%
11,SC1CCCN(Cc2ccccc2)C1 (centres undefined),10.8%
12,O=C(c1cc(Br)ccc1O)c1cc(Br)ccc1O,-0.498%
13,CC(C)(CN)CN,-12.2%
14,CC(C)Cn1cnc2c(SCc3ccccn3)nc(N)nc21,-2.95%
15,Cc1ccc(C(=N)c2ccccc2Cc2cccc3ccccc23)c2ccccc12,-5.31%
16,CC12CCC(O)CC1CCC1C2CCC2(C)C(c3cc(C(F)(F)F)n[nH]3)CCC12 (centres undefined),8.14%
17,C[N+](C)(C)C(Cc1c[nH]c(=S)[nH]1)C(=O)O (centres undefined),-14%
18,C=C(C)CNCCN,-5.55%
19,CN(C)CCCSc1nc2ccccc2[nH]1,-13.7%
20,O=C(O)CSc1ccc(N=C=S)cc1,3.98%
21,Nc1nc(Sc2ccc([N+](=O)[O-])c3nonc23)c2[nH]cnc2n1,23.5% (active)
22,CC(C)(CC1(C)NC(=O)NC1=O)OCc1ccccc1 (centres undefined),-10.8%
23,Cc1cc(=O)oc2cc(O)c(CN(C)CC(=O)O)cc12,0.517%
24,Nc1nc(SCc2ccccc2[N+](=O)[O-])c2[nH]cnc2n1,-11.5%
25,O=C(O)c1cc(-c2ccc(-c3ccccc3)cc2)nc2cc3ccccc3cc12,12.2%
26,Cc1c(Cl)c(S(N)(=O)=O)cc(S(N)(=O)=O)c1NC(=O)c1ccc(Cl)cc1,12.5%
27,Cn1c(=O)c2c(nc(Cc3ccccc3)n2CC(=O)O)n(C)c1=O,11.6%

row,SMILES,hERG blockade
1,c1ccc2c[n+](Cc3ccnc4ccccc34)ccc2c1,16.2%
2,CC12CCC3c4ccc(O)cc4CCC3C1CC(=NO)C2O (centres undefined),-10.7%
3,OC(C1=CC(=Cc2ccncc2)c2ccccc21)c1ccncc1 (centres undefined),1.87%
4,CC1CCC2(C(=O)O)CCC3(C)C(=CCC4C5(C)CC(O)C(O)C(C)(CO)C5C(O)CC43C)C2C1C (centres undefined),17.2%
5,O=C(O)CC[P+](c1ccccc1)(c1ccccc1)c1ccccc1,19.1%
6,c1cnc2c(c1)ccc1cccnc12,56.6% (active)
7,O=C(O)C1C2C=CC(O2)C1C(=O)Nc1ncccn1 (centres undefined),-6.76%
8,CC(=O)C1CCC2C1(C)CC=C1C23C=CC2(CC(O)CCC12C)C(C(=O)O)C3C(=O)O (centres undefined),3.22%
9,O=C(O)C1C2CCC(O2)C1C(=O)NCc1cccnc1 (centres undefined),-25.3% (active)
10,NC(N)=NN=Cc1ccc(C2CCNCC2)cc1,6.62%
11,CN(C)CCC=C1c2ccccc2Sc2ccc(Cl)cc21,66.2% (active)
12,CC1(C)N=C(N)N=C(N)N1CCCCc1ccccc1,-14.1%
13,Cc1cc(CN2CCCCC2)c(O)c(CN2CCCCC2)c1,8.76%
14,Cc1cc(Cl)nc2ccc(Cc3ccc4nc(Cl)cc(C)c4c3)cc12,-16.7%
15,Cc1cccc2cc3ccc4ccccc4c3cc12,11.1%
16,O=C(O)C(Cc1ccc([N+](=O)[O-])cc1)=NO,0.35%
17,O=[N+]([O-])c1cccc(C=NNc2ccc3ccccc3n2)c1O,26.8% (active)
18,CC1(c2ccccc2)OC2CC3C4CCC5=CC(=O)C=CC5(C)C4(F)C(O)CC3(C)C2(C(=O)CO)O1 (centres undefined),6.41%
19,O=C(O)CSc1ncccc1[N+](=O)[O-],-20.2% (active)
20,COC(=O)C1(C)CCC(c2ccc(C)cc2)=C(CC(=O)O)C1 (centres undefined),-13.4%
21,Cc1c(S(=O)(=O)O)ccc(N=Nc2c(O)c(C(=O)O)cc3ccccc23)c1Cl,2.42%
22,N=C(N)SCc1cccc(-c2nc3ccccc3c(=O)o2)c1,-5.77%
23,c1ccc(C(CCN2CC3CCC(CC3)C2)c2ccccc2)cc1,56.9% (active)
24,CN(C)C1C(=O)C(C(=O)NCN2CCCC2)=C(O)C2(O)C(=O)C3=C(O)c4c(O)cccc4C(C)(O)C3CC12 (centres undefined),5.47%
25,COc1cc(N=Nc2cccc(S(N)(=O)=O)c2)c2ccccc2c1N,70.8% (active)
26,Cc1ccc(NC(c2ccccc2)c2ccc3cccnc3c2O)cc1 (centres undefined),-7.23%
27,CC(C)=CCc1c2c(c3occ(-c4ccc(O)c(O)c4)c(=O)c3c1O)C=CC(C)(C)O2,6.29%

row,SMILES,hERG blockade
1,O=C1c2ccccc2C(=O)N1c1ccc(Cc2ccc(N3C(=O)c4ccccc4C3=O)cc2)cc1,-0.893%
2,O=C(O)CSc1nnc2c3ccccc3c3ccccc3c2n1,-2.16%
3,CC(=O)Nc1nc(NC(C)=O)c2[nH]c(CO)nc2n1,0.0402%
4,CC1=CC(C)(C)Nc2ccc(CSc3ccccc3)cc21,0.516%
5,CC(C)=NNc1ncnc2nc[nH]c12,-8.04%
6,Nc1nc(-c2ccc3ccccc3c2)cc(-c2cc(-c3ccc4ccccc4c3)nc(N)n2)n1,2.73%
7,O=C(CCN1CCOCC1)Nc1ccc(F)cc1F,4.1%
8,O=C1c2ccccc2C(=O)c2c1ccc(N1C(=O)c3ccccc3C1=O)c2-c1c(N2C(=O)c3ccccc3C2=O)ccc2c1C(=O)c1ccccc1C2=O,15.5%
9,Cc1cc(N2CCN(C)CC2)n2nc(-c3ccc(Cl)cc3)nc2n1,90% (active)
10,Nc1ccc(S(=O)(=[OH+])[NH2+]c2ncccn2)cc1.[Ag+],89.5% (active)
11,COc1ccc(CC2C(=O)NC(C)C(=O)N(C)C3Cc4ccc(cc4)Oc4cc(ccc4O)CC(C(=O)NC(C)C(=O)NC(C)C(=O)N2C)N(C)C3=O)cc1 (centres undefined),4.92%
12,O=C(O)c1ccc(C(=O)Nc2cccc3ccccc23)c(C(=O)O)c1,-3.99%
13,COc1ccc(C(Nc2ccccn2)c2cc(C(C)(C)C)cc(C(C)(C)C)c2O)cc1 (centres undefined),9.88%
14,Cc1cc(C)c2nc3c(c(C(O)C4CCCCN4)c2c1)CCC3=Cc1ccc(Cl)cc1 (centres undefined),8.84%
15,Cn1c(=O)c2[nH]c(N=NN3CCN(CCO)CC3)nc2n(C)c1=O,0.124%
16,Cn1c(=O)c2[nH]c(CCS)nc2n(C)c1=O,5.6%
17,CC(C)COC(c1ccc2c(c1)OCO2)C(C)Br (centres undefined),0.642%
18,S=c1nc(-c2nc(=S)[nH]c3c2CCCCCCCCCC3)c2c([nH]1)CCCCCCCCCC2,0.0358%
19,OCc1ccncc1.OCc1ccncc1.[Cl][Pt]([Cl])([Cl])[Cl],1.38%
20,CN(C)CCCN=C(N)N,-7.66%
21,COC(=O)C1C(O)CCC2CN3CCc4c([nH]c5ccccc45)C3CC21 (centres undefined),42.5% (active)
22,CN(CC(=O)O)Cc1oc(CO)cc(=O)c1O,-29.8% (active)
23,OCC1OC(n2cnc3c(C=C(O)c4ccccc4)ncnc32)C(O)C1O (centres undefined),9.21%
24,O=[N+]([O-])c1ccc(CS(=O)Cc2ccccc2)cc1 (centres undefined),8.1%
25,N=C(N)c1ccc(-c2ccc(-c3ccc(C(=N)N)cc3)o2)cc1,38.8% (active)
